Assay results: PubChem BioAssay

test: A549 cell viability effects, profiling panel, calcein-AM fluorescence, 48 h, basal (AID 1162); conditions: higher = more signal; also: test concentration not given here

| SMILES | z-score |
| --- | --- |
| CN1C(=O)[C@]2(CCC(=O)OC(C)(C)C)N=C(c3ccc(OCCCO)cc3)O[C@@H]2c2ccccc21 | -0.024 |
| CC(c1ccccc1)C(O)C1C=CC2C(=O)N(c3ccccc3)C(=O)C2N1Nc1ccc(C#N)cc1 (centres undefined) | 1.71 |
| COCCOC(=O)N1C(=O)[C@@]2(c3cc(C#CCCO)ccc31)[C@H](C(=O)N1CCN(c3ncccn3)CC1)[C@H]1C(=O)O[C@H](c3ccccc3)[C@H](c3ccccc3)N1[C@@H]2c1ccc(O)cc1 | 1.61 |
| C#CCN(C/C=C/c1ccccc1)[C@H](CO[Si](C)(C)C(C)(C)C)c1ccccc1 | -0.909 |
| NCCCC[C@@H]1NC(=O)[C@H]2C[C@@H](C(=O)O)[C@@H](c3cccc(OCCO)c3)N2C1=O | -0.917 |
| [N-]=[N+]=NCc1ccccc1C[C@]1(C(=O)N2CCCCC2)N=C(c2ccc(OCCCO)cc2)O[C@H]1c1ccccc1 | -0.888 |
| CCCCC(=C=CC[C@H](O)c1ccc(OCCO)cc1)C[C@H](O)c1ccccn1 | 1.47 |
| CN(C)C(=O)[C@@]1(CCS(=O)(=O)c2ccccc2)N=C(c2ccc(OCCCO)cc2)O[C@H]1c1ccccc1N=[N+]=[N-] | 0.137 |
| [N-]=[N+]=NCc1ccccc1[C@@H]1OC(c2ccc(OCCCO)cc2)=N[C@]1(Cc1ccccc1)C(=O)NCc1ccccc1 | 0.53 |
| O=C(NCCO)C1=C[C@H](Oc2ccccc2I)[C@@H](O)[C@H](NCc2ccc(F)cc2)C1 | 0.576 |
| COc1ccc([Si](C)(C)[C@@H]2[C@@H](CC(=O)N(CCO)Cc3ccccc3)O[C@]3(C(=O)N(Cc4ccc(N5CCC5=O)cc4)c4ccccc43)[C@H]2C)cc1 | -0.361 |
| O=C1NC(=O)C2C1C=CC(C(O)c1cccc(O)c1)N2Nc1ccc(Cl)cc1Cl (centres undefined) | -1.09 |
| CC(C)C[C@@H]1NC(=O)C([C@@H](C)OCc2ccccc2)NC(=O)[C@@]23C(=O)N[C@@H](Cc4ccccc4)C2[C@H](C)[C@@]2(C)O[C@H]2C3/C=C/CC/C=C/CNC1=O (some centres undefined) | -0.638 |
| COc1ccc([Si](C)(C)[C@H]2[C@H](CCO)O[C@@]3(C(=O)N(Cc4ccc(N5CCOC5=O)cc4)c4ccccc43)[C@@H]2C)cc1 | -0.108 |
| COc1ccc(CCNC(=O)[C@@]2(Sc3ccc(C)cc3)CC(=O)N(Cc3cc(C(F)(F)F)cc(C(F)(F)F)c3)[C@@H]2c2ccc(CO)cc2)cc1 | -0.147 |
| CCCCC(O)C1C=CC2C(=O)NC(=O)C2N1Nc1ccc(Cl)cc1Cl (centres undefined) | -1.99 |
| CO[C@H]1O[C@H](CO)[C@@H](OC(=O)Nc2ccc3c(c2)OCO3)[C@@H]2OC(=O)[C@@H](Cc3ccccc3)C/C=C/C[C@H](Cc3ccccc3)C(=O)O[C@@H]12 | 1.9 |
| CN(C)C(=O)[C@]1(Cc2ccccc2CN=[N+]=[N-])N=C(c2ccc(OCCCO)cc2)O[C@@H]1c1ccccc1N=[N+]=[N-] | -0.691 |
| O=C1OCCC=C[C@H]2OC34C=CCN(CCN5CCOCC5)C(=O)[C@H]3N(CCCO)C(=O)[C@@H]4C12 (some centres undefined) | 0.531 |
| C=CCNC(=O)[C@@H]1[C@H]2C(=O)O[C@H](c3ccccc3)[C@H](c3ccccc3)N2[C@H](c2ccccc2OCCO)[C@@]12C(=O)N(C(=O)OCCOC)c1ccc(C#CCCO)cc12 | 0.614 |
| C=CCC(OC(C)=O)[C@@H]1[C@@H](N(Cc2cccc3ccccc23)C(=O)c2cccc3ccccc23)c2cc(OCCCO)ccc2N1C(=O)Cc1ccc2ccccc2c1 (some centres undefined) | -0.612 |
| C=C(COC)/C(=C/C[C@@H](OC(C)=O)c1ccccc1OCCO)c1cc(C(=O)OC)ccc1OC | 1.2 |
| COCC(=C=CC[C@@H](O)c1cccc(OCCO)c1)C[C@@H](O)COCc1ccccc1 | 1.06 |
| CCCCC=C[C@@H](NC(=O)c1ccc(C(F)(F)F)cc1)c1ccccc1 | -1.13 |
| COC(=O)[C@]1(CO)N=C(c2ccc(OCCCO)cc2)O[C@@H]1c1ccccc1CN=[N+]=[N-] | 0.0394 |
| COC(=O)[C@@]1(Cc2ccc(OC)cc2)[C@H]2c3cc(C(=O)N4CCCC4)n(CCc4ccc(OC)c(Br)c4)c3C[C@H]2CN1C(=O)c1ccccc1 | -0.572 |
| COCCOC(=O)N1C(=O)[C@@]2(c3cc(C#CCC(C(=O)OC)C(=O)OC)ccc31)[C@H](C(=O)N1CCc3cc(OC)c(OC)cc3C1)[C@H]1C(=O)O[C@H](c3ccccc3)[C@H](c3ccccc3)N1[C@@H]2c1ccc(O)cc1 | 0.373 |
| CCC(CC)C(O)C1C=CC2C(=O)N(C)C(=O)C2N1N1CCCCC1 (centres undefined) | -0.0236 |
| COc1cc2c(cc1O)C(c1ccc(CN3CCCC3)cc1)N(Cc1ccc([N+](=O)[O-])o1)CC2 (centres undefined) | -0.731 |
